Drawing on PubChem BioAssay (NCI), this text covers growth for eight molecules.

Test in all cases: NCI-60 one-dose screen, 48 h (100 = growth as untreated, 0 = no growth, -100 = all killed)
Conditions in all cases: 10 µM unless noted

The test system of assay [1] is DU-145 prostate.
Assay [2] concerns K-562 leukemia.
Assay [3] relates to MALME-3M melanoma.
For assay [4], the system named is MDA-MB-231 breast.
Assay [5] has as its system RXF 393 renal.
For assay [6], the system named is SF-268 CNS.
The subject of assay [7] is SF-539 CNS.
The test system of assay [8] is UACC-257 melanoma.
The test system of assay [9] is M14 melanoma.
Assay [10] has as its system HCT-15 colon.
For assay [11], the system named is HT29 colon.
The test system of assay [12] is SNB-75 CNS.
Assay [13] relates to SNB-19 CNS.
Assay [14] concerns U251 CNS.
Assay [15] relates to PC-3 prostate.
Assay [16] has as its system SK-MEL-5 melanoma.
Assay [17] relates to UACC-62 melanoma.
Assay [18] has as its system LOX IMVI melanoma.
The subject of assay [19] is SK-MEL-28 melanoma.

About 83,000 compounds went through this panel and 20% of them were active in at least one assay; those are over-represented in the sample as a whole.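 In brief: 96-well plates, 48 h treatment, single concentration, percent growth endpoint.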 Unmarked numbers belong to inactive results. Active and inactive are the calls of the source. Rule for the calls: active = growth percent below 10; inactive = the rest.

Regarding `C=CCn1c(SCC(=O)Nc2ccc(/C(C)=N\O)cc2)nnc1-c1cc(-c2ccccc2)nc2ccccc12`, the growth in assay [1] was 75%; in assay [2], 27.6%; in assay [3], 96.3%; in assay [4] it was 58.3%; in assay [5] it was 68.8%; in assay [6], 62.8%. Besides, the growth is 50.6% in assay [7]; 75.6% in assay [8]; 34% in assay [9]; 50.8% in assay [10]; 49.9% in [11]; 58.3% in assay [12]. Further, the growth in [13] is 68.5%; in assay [14], 59.1%; in assay [15] it was 43.5%; in assay [16], 48.4%; in assay [17] it was 24.3%; in [18], -58.1% (active). Further, the growth in [19] was 86.7%.

Take `O=C(c1ccccc1)N(CCCCl)C(=O)N(CCCCl)C(=O)c1ccccc1`: the growth in assay [1] was 102%; in assay [2], 91.1%; in assay [3] it was 91.8%; in assay [4] it was 85.7%; in [5] it was 111%; in [6] it was 100%. For the same molecule, the growth in assay [7] is 97.2%; in assay [8] it was 100%; in assay [9], 96.4%; in assay [10] it was 94.6%; in assay [11], 82.1%; in assay [12], 104%. Also, the growth in assay [13] is 97.4%; in [14] it was 88.5%; in assay [15], 72.1%; in [16], 89.6%; in assay [17] it was 65.2%; in assay [18], 90%. In [19], the growth was 133%.

As to `CCOC(=O)c1c(NC(=O)c2ccccc2)sc2c(O)c(CN(CC)CC)ccc12`, the growth was -26.9% (active) in assay [1]; 7.52% (active) in assay [2]; 38.1% in assay [3]; 1.41% (active) in assay [4]; -27.4% (active) in [5]; 4.48% (active) in assay [6]. For the same molecule, the growth in assay [7] is 6.42% (active); in [8], 51%; in assay [9], 14.4%; in [10], 15.7%; in [11], 2.28% (active); in assay [12] it was -26.2% (active). In addition, the growth was 43.8% in assay [13]; 1.72% (active) in assay [14]; 22.8% in assay [15]; -51.3% (active) in assay [16]; 21.2% in assay [17]; 13.3% in assay [18]. Besides, the growth in assay [19] is 40%.

For the molecule `CCNC(=S)N(Cc1ccccc1)Cc1ccccc1`, the growth in assay [1] is 124%; in [2], 100%; in assay [3] it was 105%; in assay [4], 116%; in [5], 126%; in assay [6] it was 116%. Besides, the growth in assay [7] was 104%; in assay [8], 98.7%; in [9], 108%; in assay [10], 111%; in [11] it was 98.8%; in assay [12] it was 103%. Also, the growth was 123% in assay [13]; 96.4% in assay [14]; 95.3% in assay [15]; 101% in assay [16]; 91.7% in assay [17]; 112% in assay [18]. Moreover, the growth in assay [19] is 110%.

On to `O=C(NC1CC1)c1ccc(-c2nc3ccc4[nH]ncc4c3c3c2CCCC3)cc1`, for which the growth in assay [1] is 38.2%; in assay [2], 24.4%; in [3], 53.8%; in assay [4], 45.7%; in [5], -9.49% (active); in assay [6], 35.1%. Moreover, the growth was 31.3% in assay [7]; 60.2% in assay [8]; 44.7% in [9]; 29% in [10]; 35.2% in assay [11]; -5.58% (active) in [12]. The growth in [13] was 65.3%; in assay [14] it was 34.5%; in assay [15], 43.1%; in [16], 55.2%; in assay [17], 28.8%; in [18], 38.7%. The growth in [19] is 47.4%.

On to `COc1cc(C2Nc3ccccc3S2)cc(CN2CCOCC2)c1O` (configuration not stated), for which the growth was 101% in assay [1]; 46.9% in [2]; 66.7% in assay [3]; 63.6% in assay [4]; 78.5% in [5]; 91.1% in [6]. Further, the growth in assay [7] was 82.3%; in assay [8] it was 78.2%; in [9], 55.5%; in assay [10], 52.3%; in assay [11], 93.4%; in [12], 46%. The growth in assay [13] is 75.9%; in [14], 86.7%; in [15], 82.1%; in assay [16], 50.6%; in assay [17], 57.3%; in assay [18] it was 78.2%. Besides, the growth in [19] was 68.6%.

As to `CCCCCCCCCCCCCCC(C(=O)OCC)C(=O)OCC`, the growth in assay [1] is 110%; in [2] it was 121%; in [3], 92.8%; in assay [4], 101%; in assay [5], 113%; in assay [6], 110%. Moreover, the growth in [7] is 105%; in assay [8], 106%; in assay [9], 108%; in assay [10], 99.5%; in [11], 115%; in assay [12] it was 94.7%. Also, the growth in assay [13] is 102%; in [14], 104%; in assay [15], 108%; in [16], 99.3%; in [17] it was 101%; in assay [18] it was 119%. For the same molecule, the growth in assay [19] is 102%.

`CC(=O)O[C@H]1[C@H](CC#CC#CC[C@@H]2C[C@]3(C)[C@H]4CC=C5[C@H]6[C@@H](C)[C@H](C)CC[C@]6(C(=O)NCCCCCCCCN)CC[C@@]5(C)[C@]4(C)CC[C@H]3C(C)(C)[C@H]2OC(C)=O)C[C@]2(C)[C@H]3CC=C4[C@H]5[C@@H](C)[C@H](C)CC[C@]5(C(=O)NCCCCCCCCN)CC[C@@]4(C)[C@]3(C)CC[C@H]2C1(C)C`: the growth in assay [1] was 110%; in [2] it was 108%; in [3] it was 105%; in assay [4] it was 103%; in [5] it was 94.6%; in assay [6], 102%. Further, the growth is 94.1% in assay [7]; 106% in [8]; 102% in assay [9]; 108% in assay [10]; 98.2% in [11]; 94.7% in [12]. Besides, the growth in assay [13] is 107%; in assay [14], 98.2%; in assay [15], 92.8%; in assay [16] it was 105%; in assay [17] it was 112%; in assay [18] it was 96.9%. For the same molecule, the growth in assay [19] is 124%.
